Test [1] concerns the target Nuclear receptor coactivator 3 (Homo sapiens) (UniProt Q9Y6Q9). Briefly: NCOA3 GAL4-fusion reporter inhibition – cell-based, luminescence, quadruplicate, confirmation (AID 588792;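 active means mean inhibition over 43.08%, the solvent-only control mean plus 3 SD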;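 further: 0% = DMSO treated cells and 100% = gossypol at 36 µM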). The following applies: HEK293 GAL4-SRC3 luciferase reporter, at 3.6 µM, active compounds read high. Background: Reporter assays use an easily measured gene product as a stand-in for the process of interest.

Test [2] has as its system transactivating tegument protein VP16 (Human herpesvirus 1), Gal4-VP16 luciferase reporter. Briefly: repression of VP16-driven luciferase reporter – cell-based, luminescence, high throughput, counter-screen for SRC3 inhibitor project (AID 588794; in the data active means inhibition above about 30%). The following applies: mammalian cells, at 3.6 µM, active compounds read high.
Test [3] has as its target Nuclear receptor coactivator 1 (Homo sapiens) (UniProt Q15788). In words: NCOA1 GAL4-fusion reporter inhibition – cell-based, luminescence, quadruplicate, confirmation (AID 588820;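 active means mean inhibition above 46.68%, the untreated control wells mean plus 3 SD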;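 further: 0% = DMSO wells and 100% = gossypol 36 µM treated wells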). The following applies: HEK293 GAL4-SRC1 luciferase reporter, at 3.6 µM, active compounds read high.
Test [4] is described as follows: repression of VP16-driven luciferase reporter – cell-based, luminescence, high throughput, counter-screen for SRC1 inhibitor project (AID 588824). The following applies: cell-based VP16 transactivation luciferase luminescence; at 3.6 µM; active compounds read high.

Structures are written as SMILES. Unmarked numbers belong to inactive results. The source made the active and inactive calls. Unless noted, no stated cut-off is given here; in the data, active means inhibition above about 25%; inactive means the rest.

Nuclear receptor coactivator 1 (Homo sapiens), sequence (Q15788 whole entry, looked up, the tested form may be a part): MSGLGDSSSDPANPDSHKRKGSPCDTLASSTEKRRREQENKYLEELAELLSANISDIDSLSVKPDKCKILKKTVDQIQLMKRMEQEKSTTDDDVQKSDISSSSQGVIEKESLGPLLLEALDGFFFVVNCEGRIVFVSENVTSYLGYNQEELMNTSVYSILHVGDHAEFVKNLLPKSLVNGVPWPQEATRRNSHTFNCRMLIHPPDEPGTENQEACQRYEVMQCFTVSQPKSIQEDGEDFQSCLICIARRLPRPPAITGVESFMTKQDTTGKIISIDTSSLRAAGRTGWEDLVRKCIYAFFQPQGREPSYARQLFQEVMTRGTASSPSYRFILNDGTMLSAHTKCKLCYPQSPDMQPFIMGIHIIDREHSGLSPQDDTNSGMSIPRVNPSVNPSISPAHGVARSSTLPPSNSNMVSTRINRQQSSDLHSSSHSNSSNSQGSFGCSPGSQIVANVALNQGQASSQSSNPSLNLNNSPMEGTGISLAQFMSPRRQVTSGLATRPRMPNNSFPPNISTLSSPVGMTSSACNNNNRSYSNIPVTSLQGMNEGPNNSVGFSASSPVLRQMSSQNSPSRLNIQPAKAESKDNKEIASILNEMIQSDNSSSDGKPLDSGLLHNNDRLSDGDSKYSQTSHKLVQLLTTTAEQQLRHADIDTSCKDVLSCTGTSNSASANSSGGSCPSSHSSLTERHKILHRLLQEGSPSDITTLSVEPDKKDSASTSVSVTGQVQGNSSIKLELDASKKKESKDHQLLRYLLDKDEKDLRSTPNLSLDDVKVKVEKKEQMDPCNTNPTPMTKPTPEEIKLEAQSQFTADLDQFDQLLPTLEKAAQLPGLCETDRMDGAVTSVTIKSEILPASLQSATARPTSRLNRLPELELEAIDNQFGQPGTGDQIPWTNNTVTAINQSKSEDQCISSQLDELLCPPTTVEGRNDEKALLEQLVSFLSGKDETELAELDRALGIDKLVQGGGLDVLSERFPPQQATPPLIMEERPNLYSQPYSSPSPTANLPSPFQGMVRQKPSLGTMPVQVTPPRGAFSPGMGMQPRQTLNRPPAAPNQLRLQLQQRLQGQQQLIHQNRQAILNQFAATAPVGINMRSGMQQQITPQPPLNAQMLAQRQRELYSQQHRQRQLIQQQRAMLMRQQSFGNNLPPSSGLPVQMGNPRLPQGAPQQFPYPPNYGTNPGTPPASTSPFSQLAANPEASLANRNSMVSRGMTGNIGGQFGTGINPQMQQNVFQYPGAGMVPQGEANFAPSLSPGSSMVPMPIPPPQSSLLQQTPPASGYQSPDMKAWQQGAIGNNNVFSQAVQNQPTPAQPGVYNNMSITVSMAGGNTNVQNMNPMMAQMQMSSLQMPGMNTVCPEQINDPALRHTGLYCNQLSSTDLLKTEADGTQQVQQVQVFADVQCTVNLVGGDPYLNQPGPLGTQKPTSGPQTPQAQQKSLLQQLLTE
Nuclear receptor coactivator 3 (Homo sapiens), sequence (Q9Y6Q9 whole entry, looked up, the tested form may be a part): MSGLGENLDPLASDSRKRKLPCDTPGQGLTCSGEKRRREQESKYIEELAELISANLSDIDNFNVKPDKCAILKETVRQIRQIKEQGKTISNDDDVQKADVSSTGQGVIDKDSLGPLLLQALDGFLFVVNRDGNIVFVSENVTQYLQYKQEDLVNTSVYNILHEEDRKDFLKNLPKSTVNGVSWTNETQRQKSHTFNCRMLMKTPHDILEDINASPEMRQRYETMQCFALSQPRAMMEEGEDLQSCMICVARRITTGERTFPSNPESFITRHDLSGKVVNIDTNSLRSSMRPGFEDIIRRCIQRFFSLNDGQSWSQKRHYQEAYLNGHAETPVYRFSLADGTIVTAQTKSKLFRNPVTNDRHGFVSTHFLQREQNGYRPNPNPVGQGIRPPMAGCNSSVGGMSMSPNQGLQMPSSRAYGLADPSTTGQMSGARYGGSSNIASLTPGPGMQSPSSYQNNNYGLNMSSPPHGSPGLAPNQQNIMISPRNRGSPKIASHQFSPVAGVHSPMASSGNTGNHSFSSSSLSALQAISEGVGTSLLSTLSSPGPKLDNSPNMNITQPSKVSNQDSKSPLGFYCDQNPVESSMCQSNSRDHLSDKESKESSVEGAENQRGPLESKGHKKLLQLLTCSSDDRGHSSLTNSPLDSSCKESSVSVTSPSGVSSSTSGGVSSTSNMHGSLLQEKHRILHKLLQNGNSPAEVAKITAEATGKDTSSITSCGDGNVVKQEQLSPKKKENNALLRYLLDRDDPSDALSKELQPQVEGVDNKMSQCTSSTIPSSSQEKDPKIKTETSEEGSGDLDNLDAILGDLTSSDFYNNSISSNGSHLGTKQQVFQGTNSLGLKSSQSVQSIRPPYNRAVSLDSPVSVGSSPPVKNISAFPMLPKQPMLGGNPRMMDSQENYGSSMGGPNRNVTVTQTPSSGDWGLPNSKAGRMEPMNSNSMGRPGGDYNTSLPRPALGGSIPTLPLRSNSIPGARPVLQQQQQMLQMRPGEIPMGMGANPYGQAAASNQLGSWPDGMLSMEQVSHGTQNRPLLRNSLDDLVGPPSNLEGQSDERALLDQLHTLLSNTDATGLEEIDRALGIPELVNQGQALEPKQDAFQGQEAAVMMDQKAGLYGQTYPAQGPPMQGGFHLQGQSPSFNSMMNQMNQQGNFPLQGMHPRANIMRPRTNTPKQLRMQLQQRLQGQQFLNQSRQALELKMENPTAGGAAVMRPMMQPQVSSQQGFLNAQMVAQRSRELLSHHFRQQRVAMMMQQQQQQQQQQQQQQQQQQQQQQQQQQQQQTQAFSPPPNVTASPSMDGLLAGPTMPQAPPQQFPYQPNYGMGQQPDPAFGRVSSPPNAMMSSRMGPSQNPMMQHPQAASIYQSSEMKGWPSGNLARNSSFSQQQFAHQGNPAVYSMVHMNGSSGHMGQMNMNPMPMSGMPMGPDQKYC

As for `Cc1cc(C)nc(/N=C(\N)Nc2ccc(-c3ccccc3)cc2)n1`, the inhibition was 9.37% in test [1], 33.3% (active) in test [2], 21.7% in test [3] and 30.1% (active) in test [4].

In the case of `O=C(N/N=C/c1cc(Cl)cc(Cl)c1O)c1ccncc1`, the inhibition was 26.5% in test [1], 40.9% (active) in test [2], 30.7% in test [3] and 33.7% (active) in test [4].

For `Cc1nc2c(o1)C(=O)c1ccccc1C2=Nc1ccccc1`, the inhibition in test [1] is 78.5% (active); in test [2] it was 94.3% (active); in test [3] it was 61.8% (active); in test [4] it was 79.1% (active).

As to `COc1cccc2nc3c(C(=O)NCCN(C)C)cccc3cc12`, the inhibition in test [1] is 35.9%; in test [2] it was 39.9% (active); in test [3], 46.5%; in test [4], 32.7% (active).

Regarding `CCOC(=O)C(=Cc1ccccc1)C(=O)c1ccccc1`, the inhibition was 21.3% in test [1], 33.6% (active) in test [2], 10.6% in test [3] and 28.7% (active) in test [4].

As for `COC(=O)c1ccc2nc(Nc3nc4ccc(F)cc4s3)sc2c1`, the inhibition in test [1] was 21.2%; in test [2] it was 3.83%; in test [3], -36.1%; in test [4], -19.9%.

For the molecule `O=C(Nc1nc(-c2ccc(F)c(F)c2)cs1)c1ccc(OCC2CCCO2)cc1` (centres undefined), the inhibition in test [1] was 7.06%; in test [2], 36% (active); in test [3], 5.41%; in test [4], 39.4% (active).

For `CC(C)(C)[C@H]1C=C(C(=O)Nc2ccccc2)O[C@@H](OCCCCO)C1`, the inhibition in test [1] is -13.7%; in test [2], -16.4%; in test [3], -41.4%; in test [4] it was -38%.

With `CC1CCN(Cc2c(C(=O)N/N=C/c3ccccc3O)nnn2-c2nonc2N)CC1`, the inhibition in test [1] is 57.7% (active); in test [2] it was 41.1% (active); in test [3] it was 64.4% (active); in test [4], 56.8% (active).

Take `O=c1[nH]c(=O)n(C2OC(CO)C(O)C2O)cc1F` (centres undefined): the inhibition in test [1] was 57.4% (active); in test [2] it was 58.5% (active); in test [3] it was 26.9%; in test [4] it was 57.2% (active).

Take `COc1cc(-c2cc3nc4ccccc4n3c(N)c2C#N)cc(OC)c1OC`: the inhibition in test [1] is 14.5%; in test [2] it was -16.8%; in test [3] it was -42.6%; in test [4] it was -12.8%.

In the case of `O=C(NC1CCCN(Cc2ccccc2F)C1)c1cccc(N2CCCC2=O)c1` (centres undefined), the inhibition in test [1] is 3.31%; in test [2], -7.69%; in test [3], -4.75%; in test [4], -1.08%.

On to `CN(C)CCCN1C(=O)c2cccc3c([N+](=O)[O-])ccc(c23)C1=O`, for which the inhibition in test [1] is 17.8%; in test [2] it was 5.35%; in test [3], -9.62%; in test [4], 0.85%.

Consider `CCOc1cc(Br)cc(/C=N/NC(=O)c2cccnc2)c1O`, for which the inhibition is 33% in test [1], 44.3% (active) in test [2], 27.3% in test [3] and 36.9% (active) in test [4].

As for `Cc1cc(=O)[nH]c(Nc2cccc(C(F)(F)F)c2)n1`, the inhibition in test [1] was 38.8%; in test [2], 34.2% (active); in test [3], 49.4% (active); in test [4], 27% (active).

As to `Cc1ccc2c(C)nc(Nc3nc(CSc4nc5ccccc5[nH]4)cc(=O)[nH]3)nc2c1`, the inhibition in test [1] was 12.4%; in test [2], 16.1%; in test [3], -14.6%; in test [4], 17.5%.

With `Cn1c(/C=C/c2ccc(Cl)cc2)c([N+](=O)[O-])c(=O)n(C)c1=O`, the inhibition in test [1] is 39.6%; in test [2], 35.7% (active); in test [3] it was 36.3%; in test [4], 28.6% (active).

As to `CCCCOC(=O)c1[nH]c2c(c1C)C(=O)CC(c1cc(OC)c(OC)c(OC)c1)C2` (centres undefined), the inhibition is 8.2% in test [1], 28% in test [2], -1.5% in test [3] and 32.1% (active) in test [4].

With `COc1cccc(CN(C)C(=O)c2ccc(OCC(=O)Nc3cccc(C(F)(F)F)c3)c(OC)c2)c1`, the inhibition was 14.8% in test [1], 34% (active) in test [2], 6.82% in test [3] and 35.6% (active) in test [4].

With `Nc1nccc(-c2ccc(-n3cnc4ccccc43)cc2)n1`, the inhibition in test [1] was 56.7% (active); in test [2] it was 27.4%; in test [3], 57.7% (active); in test [4], 26.3% (active).

In the case of `Cc1cc2[nH]c3ccccc3c2c(C)n1`, the inhibition is -0.94% in test [1], 18.7% in test [2], -3.38% in test [3] and 9.89% in test [4].

Turning to `CCOc1cc(/C=C2\CN(C)C/C(=C\c3ccc(O)c(OCC)c3)C2=O)ccc1O`, the inhibition in test [1] is 56.2% (active); in test [2] it was 60.4% (active); in test [3], -18.5%; in test [4] it was 75.6% (active).

In the case of `COc1ccc2cc3c(N)nn(C(=O)c4ccc(Cl)c([N+](=O)[O-])c4)c3nc2c1`, the inhibition is 70.2% (active) in test [1], 39.4% (active) in test [2], 56.7% (active) in test [3] and 36.5% (active) in test [4].

With `COc1ccc2c(c1OC)C(=O)N1c3ccccc3C(=O)N(c3ccccc3)C21` (centres undefined), the inhibition in test [1] is 17.1%; in test [2], 8.85%; in test [3], -5.64%; in test [4] it was 2.1%.

Take `CC(C)CC(=O)/C(=C\c1ccc(Cl)cc1Cl)n1cncn1`: the inhibition in test [1] is 60.2% (active); in test [2] it was 48.8% (active); in test [3], 14.1%; in test [4], 55.6% (active).

`O=C(Nc1ccc(Cn2cccn2)cc1)c1ccc(COc2cccc(Br)c2)cc1`: the inhibition is 1.93% in test [1], 42.6% (active) in test [2], -34.7% in test [3] and 30.4% (active) in test [4].

As a reminder, the inhibition is the change of the read-out against control, counted positive when it falls.

Source of the values: PubChem BioAssay.
